Several values for one entry are separate records, joined by “and”; a condition that tells them apart may be missing. Identical values can stand only once.
What follows are molecules tested against Serine/threonine-protein kinase PLK1 (Homo sapiens) (UniProt P53350) (assay: Plk1 polo box domain binding inhibitors, SAR follow-up, biochemical, fluorescence polarization, purchased analogs (AID 1053)). Settings: Plk1 PBD fluorescence polarization peptide binding; at 20 µM; hits give high values; call rule not given here.
Serine/threonine-protein kinase PLK1 (Homo sapiens), sequence (P53350 whole entry, looked up, the tested form may be a part): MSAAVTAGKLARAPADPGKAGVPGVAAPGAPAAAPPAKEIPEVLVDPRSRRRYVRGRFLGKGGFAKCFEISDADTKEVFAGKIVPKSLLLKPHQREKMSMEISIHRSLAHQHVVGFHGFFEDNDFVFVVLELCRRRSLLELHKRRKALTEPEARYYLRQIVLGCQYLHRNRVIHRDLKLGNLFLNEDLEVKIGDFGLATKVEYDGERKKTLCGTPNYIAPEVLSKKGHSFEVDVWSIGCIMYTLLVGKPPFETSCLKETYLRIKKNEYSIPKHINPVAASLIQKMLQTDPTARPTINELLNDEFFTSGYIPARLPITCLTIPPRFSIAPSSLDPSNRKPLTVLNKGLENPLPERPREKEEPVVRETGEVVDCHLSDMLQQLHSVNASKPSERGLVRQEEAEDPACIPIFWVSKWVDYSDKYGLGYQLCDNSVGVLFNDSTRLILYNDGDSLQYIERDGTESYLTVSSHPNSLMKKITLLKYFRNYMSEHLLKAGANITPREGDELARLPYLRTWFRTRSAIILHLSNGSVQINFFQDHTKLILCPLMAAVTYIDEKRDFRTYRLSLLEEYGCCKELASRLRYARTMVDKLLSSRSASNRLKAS

inhibition, inactive:
CC(OC(=O)c1ccc(NC(=O)c2ccc(Br)cc2)cc1)C(=O)c1ccccc1 (centres undefined) 0.95%
CCOC(=O)c1ccc(N=Cc2c(O)n(C3CCCCC3)c(=O)n(C3CCCCC3)c2=O)cc1 13.1%
CCOC(=O)c1ccc(NC(=O)C2OCCc3ccccc32)cc1 (centres undefined) -101%
CC1CN(c2cc3nccnc3cc2F)CC(C)O1 (centres undefined) -46.8%
CC(=O)N(CN1C(=O)c2ccc([N+](=O)[O-])cc2C1=O)c1ccc(Oc2ccccc2)cc1 -28.5%
CCOC(=O)c1ccc(NC(=O)c2ccc(Cl)c(Cl)c2)cc1 6.96%
CCN(CC)CCOC(=O)c1ccc(N=Cc2c(O)n(C)c(=O)[nH]c2=O)cc1 -180%
Cc1ccc(N(CN2C(=O)c3ccc([N+](=O)[O-])cc3C2=O)C(=O)C(c2ccccc2)c2ccccc2)cc1 -39.6%
Cc1cc(-n2c(C)cc(C=C3C(=O)NC(=O)NC3=O)c2C)ccc1I -48.2%
CCCCCCC(=O)N(CN1C(=O)c2ccccc2C1=O)c1ccccc1OC -57.6%
CC(=O)N(/C=C1\Sc2ccccc2C1=O)c1ccc(C)cc1 -201% and -215% and -234%
CC(=O)N(CN1C(=O)c2ccccc2C1=O)c1ccccc1Cl -37.3% and -49.8%
Cn1c(=O)[nH]c(=O)c2nc(-c3ccccc3)c(-c3ccccc3)nc21 -33.3%
CC(=O)N(CN1C(=O)c2ccccc2C1=O)c1ccc(Br)cc1 -29.4%

Source: PubChem BioAssay AID1053 (University of Pittsburgh Molecular Library Screening Center, 2008)
